Data reported in PubChem BioAssay (NCATS).
Records with an inconclusive call do not appear. A number with no mark means an inactive call. Calls of active or inactive are those of the source. The call rests on the fitted dose curve; in most records, active means well fitted inhibition curve with a large enough effect; inconclusive means small, poorly fitted or top-dose-only effect; inactive means flat fitted curve, though single readings scatter.

Experiments:
Test in all cases: Cytotoxic Profiling of Annotated Libraries Using Quantitative High-Throughput Screening (AID 1296008); further: nearly all actives have a fitted effect of over 60% in size
Settings in all cases: Five cell lines viability, CellTiter-Glo ATP luminescence, 48-72 h; max response: hits give low values
CRL-7250 = system: CRL-7250
Procedure, shortened: (§1)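 Compounds were pin-transferred onto cells and incubated 48 or 72 hr at 37 degree Celsius, 95% humidity. CellTiter-Glo was added, plates sat 10 min at room temperature, then ATP-coupled luminescence was imaged as the viability read-out.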

KB-3-1 = system: KB-3-1
Procedure, shortened: as §1

NIH3T3 = system: NIH3T3
Procedure, shortened: as §1

HEK293 = system: HEK293
Procedure, shortened: as §1
On the % scale 0 is the no-effect control and ±100 the full control effect; potency means the concentration at half of the fitted maximal effect.

`Cn1ccc(NC(=O)c2cc(Oc3ccc(C(=O)N4CCC4)c(F)c3)c3c(c2)OC(C)(C)C3)n1` gave a max response (CRL-7250) of 3.93%, a max response (KB-3-1) of 1.91% and a max response (NIH3T3) of 4.11%.

`C/C=C/C=C/C=C/C(=O)O[C@@H]1C=C2COC(=O)[C@]2(O)[C@@]2(C)CCCC(C)(C)[C@H]12` showed a max response (CRL-7250) of -25.9%, a max response (KB-3-1) of -0.753% and a max response (NIH3T3) of -4.92%.

`COc1ccccc1N1CCN(c2ncnc3n[nH]c(Br)c23)CC1` was tested, and the max response (CRL-7250) was -14.5% and the outcome (NIH3T3) was “inactive”.

`CC(C)c1cc(-c2ccc(F)c3ccccc23)nc(N)n1` was tested, and the max response (CRL-7250) was 2.23%, the max response (KB-3-1) was -2.32% and the outcome (NIH3T3) was “inactive”.

Compound `O=C1C[C@]23C=CCN4CCC5c6cc7c(cc6N1[C@@]5(CC2)C43)OCO7` (some centres not stated) has a max response (CRL-7250) of -12% and a max response (NIH3T3) of -4.65%.

`Cn1sc(=O)n(Cc2ccccc2)c1=O` was tested, and the Potency (HEK293) was 6.51 µM (active).

With `CCS(=O)c1nc(-c2cccc(OCc3ccccc3)c2)cc(C(F)(F)F)n1` (configuration not stated) the max response (CRL-7250) was 1.1% and the Potency (NIH3T3) was 18.4 µM (active).

`OC[C@H]1O[C@@H](OC/C=C/c2ccc(O)cc2)[C@H](O)[C@@H](O)[C@@H]1O` showed a max response (CRL-7250) of -28.9% and a max response (NIH3T3) of -11.1%.

For `Nc1nccc(-c2c(-c3ccc(F)cc3)ncn2C2CCCCC2)n1`, the max response (CRL-7250) was -18.7%, the max response (KB-3-1) was -18.1% and the Potency (NIH3T3) was 16.4 µM (active).

In the case of `CC(C)c1ccc(NC(=O)c2cccs2)c(-c2nc3ccccc3[nH]c2=O)c1`, the max response (CRL-7250) is reported as 4.02% and the max response (NIH3T3) is reported as 0.611%.

`CS(=O)(=O)Nc1ccc2oc3c(OC(F)F)ccc(C(=O)Nc4c(Cl)cncc4Cl)c3c2c1` gave a max response (CRL-7250) of -13.5% and a max response (NIH3T3) of -9.63%.

For `CNc1cccc(CCOc2ccc3c(c2)CN(CC(F)(F)F)C(=O)[C@H](CC(=O)O)C3)n1`, the Potency (CRL-7250) was 0.082 µM (active), the max response (KB-3-1) was -2.45% and the Potency (NIH3T3) was 0.116 µM (active).

Work on `O=C(CNC(=O)c1cccc(C(F)(F)F)c1)N[C@@H]1CCN(Cc2ccc(Cl)cc2)C1` yielded a max response (CRL-7250) of -11.8%, a max response (KB-3-1) of -17% and a max response (NIH3T3) of -1.44%.

With `Cn1cc(-c2ccc3c(c2)CCN3C(=O)Cc2cccc(C(F)(F)F)c2)c2c(N)ncnc21` the Potency (CRL-7250) was 16.4 µM (active) and the max response (NIH3T3) was -21.2%.

For `Cc1c[nH]c2ncnc(N3CCC(CN)(C(=O)Nc4cccc(OC(=O)N(C)C)c4)CC3)c12`, the Potency (HEK293) was 3.66 µM (active).

In the case of `CCN1CCC[C@@H]1CNC(=O)c1ccc2c(c1)NC(=O)c1cccc(C)c1S2`, the max response (CRL-7250) is reported as 2.08%, the outcome (KB-3-1) is reported as “inactive” and the outcome (NIH3T3) is reported as “inactive”.

With `CC(C)n1nc(C#Cc2ccccc2)c2c(N)ncnc21` the Potency (CRL-7250) was 16.4 µM (active) and the Potency (NIH3T3) was 11.6 µM (active).

In the case of `COc1ccc2nc3n[nH]c(C)c3c(NCCOCCO)c2c1`, the max response (CRL-7250) is reported as 4.22%, the max response (KB-3-1) is reported as 2.11% and the max response (NIH3T3) is reported as 2.85%.

For `CC(=O)O[C@H]1[C@H](O)C[C@@]2(C)C(CC[C@]3(C)C2CC=C2C4CC(C)(C)CC[C@]4(C(=O)O)CC[C@]23C)C1(C)C` (some centres not stated), the max response (CRL-7250) was -14.7%, the max response (KB-3-1) was -19.6% and the max response (NIH3T3) was -15.2%.

In the case of `Cc1c(C(=O)Nc2ccc(N3CCC(N4CCOCC4)CC3)c(C#N)c2)cnn1-c1ccc(Cl)cc1`, the Potency (CRL-7250) is reported as 1.16 µM (active) and the Potency (NIH3T3) is reported as 0.366 µM (active).

In the case of `CC1(C)CCCC2(C)C1C(=O)C=C(C(=O)O)C2(O)C(=O)O` (configuration not stated), the max response (CRL-7250) is reported as -16% and the max response (NIH3T3) is reported as -3.77%.

Work on `CC1(CO)CC2C(O)C3=C(CC(C)(O)C2C1)C(=O)OC3` (configuration not stated) yielded a max response (CRL-7250) of -1.99%, a max response (KB-3-1) of 9.13% and a max response (NIH3T3) of 1.99%.
